Results from PubChem BioAssay AID1159580 (chemical genetic matrix, 2015).
About 2,000 (36%) of roughly 5,500 compounds were called active. Another 18% or so got no clear call; they are omitted. Rule as the data show it: active = normalized growth mostly below about 0.91 (no sharp cut-off); inconclusive = no clear call, values can overlap the other calls; inactive = mostly above about 0.92. The list shows a part of the results.

Experiment: chemical genetic growth profiling, strain panel (AID 1159580);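 also: tested at 20 µM; growth read once vehicle control cultures reached saturation at 30 °C; 1 = growth at the plate median or of vehicle wells; lower values mean less growth of the strain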
Conditions: growth OD

Measured: normalized growth

CC1(C)C(=O)C=C[C@@]2(C)C1CC(=O)[C@@]1(C)C3=CC(=O)O[C@@H](c4ccoc4)[C@]3(C)CCC12 (some centres undefined)
inactive: S. cerevisiae deletion strains, locus YBR021W, strain FUR4, hits give low values 0.994 | S. cerevisiae deletion strains, locus YBR229C, strain ROT2, hits give low values 1 | S. cerevisiae deletion strains, locus YCL029C, strain bik1, hits give low values 0.994 | S. cerevisiae deletion strains, locus YDL035C, strain GPR1, hits give low values 1.02 | S. cerevisiae deletion strains, locus YDL074C, strain BRE1, hits give low values 1 | S. cerevisiae deletion strains, locus YDL101C, strain DUN1, hits give low values 0.997 | S. cerevisiae deletion strains, locus YDL185W, strain tfp1, hits give low values 1 | S. cerevisiae deletion strains, locus YDL192W, strain arf1, hits give low values 0.987 | S. cerevisiae deletion strains, locus YDR101C, strain arx1, hits give low values 0.988 | S. cerevisiae deletion strains, locus YDR162C, strain NBP2, hits give low values 1.01 | S. cerevisiae deletion strains, locus YDR318W, strain mcm21, hits give low values 0.993 | S. cerevisiae deletion strains, locus YDR388W, hits give low values 0.996 | S. cerevisiae deletion strains, locus YDR502C, strain sam2, hits give low values 0.983 | S. cerevisiae deletion strains, locus YER110C, hits give low values 0.989 | S. cerevisiae deletion strains, locus YER155C, strain BEM2, hits give low values 1.01 | S. cerevisiae deletion strains, locus YER167W, strain BCK2, hits give low values 1 | S. cerevisiae deletion strains, locus YGL078C, strain dbp3, hits give low values 0.999 | S. cerevisiae deletion strains, locus YGL086W, strain mad1, hits give low values 1.01 | S. cerevisiae deletion strains, locus YGL248W, strain PDE1, hits give low values 0.997 | S. cerevisiae deletion strains, locus YGR078C, strain PAC10, hits give low values 0.997 | S. cerevisiae deletion strains, locus YGR135W, strain pre9, hits give low values 0.993 | S. cerevisiae deletion strains, locus YGR229C, strain SMI1, hits give low values 1.01 | S. cerevisiae deletion strains, locus YGR252W, strain gcn5, hits give low values 0.939 | S. cerevisiae deletion strains, locus YHR079C, strain IRE1 (second series), hits give low values 0.988 | S. cerevisiae deletion strains, locus YHR094C, strain hxt1, hits give low values 0.991 | S. cerevisiae deletion strains, locus YHR129C, strain ARP1, hits give low values 0.998 | S. cerevisiae deletion strains, locus YHR200W, strain rpn10, hits give low values 0.99 | S. cerevisiae deletion strains, locus YIL066C, strain RNR3, hits give low values 1.01 | S. cerevisiae deletion strains, locus YIL073C, strain SPO22, hits give low values 1.04 | S. cerevisiae deletion strains, locus YIL125W, strain kgd1, hits give low values 0.991 | S. cerevisiae deletion strains, locus YIR030C, strain dcg1, hits give low values 0.996 | S. cerevisiae deletion strains, locus YJL095W, strain BCK1, hits give low values 0.988 | S. cerevisiae deletion strains, locus YJL134W, strain LCB3, hits give low values 1.01 | S. cerevisiae deletion strains, locus YJL168C, strain set2, hits give low values 0.998 | S. cerevisiae deletion strains, locus YJL187C, strain SWE1 (second series), hits give low values 0.996 | S. cerevisiae deletion strains, locus YJR043C, strain POL32, hits give low values 1.01 | S. cerevisiae deletion strains, locus YKL009W, strain mrt4, hits give low values 1.01 | S. cerevisiae deletion strains, locus YKL068W, hits give low values 1 | S. cerevisiae deletion strains, locus YKL085W, strain MDH1 (second series), hits give low values 0.998 | S. cerevisiae deletion strains, locus YKL085W, strain MDH1, hits give low values 0.998 | S. cerevisiae deletion strains, locus YKR001C, strain vps1, hits give low values 0.98 | S. cerevisiae deletion strains, locus YLR039C, strain RIC1, hits give low values 1.02 | S. cerevisiae deletion strains, locus YLR058C, strain SHM2, hits give low values 1 | S. cerevisiae deletion strains, locus YLR102C, strain apc9, hits give low values 0.994 | S. cerevisiae deletion strains, locus YLR262C, strain YPT6, hits give low values 1.04 | S. cerevisiae deletion strains, locus YLR268W, strain sec22, hits give low values 1 | S. cerevisiae deletion strains, locus YLR330W, strain CHS5, hits give low values 1 | S. cerevisiae deletion strains, locus YLR371W, strain rom2, hits give low values 0.988 | S. cerevisiae deletion strains, locus YLR418C, strain cdc73, hits give low values 0.985 | S. cerevisiae deletion strains, locus YML016C, strain PPZ1, hits give low values 1 | S. cerevisiae deletion strains, locus YML032C, strain rad52, hits give low values 0.998 | S. cerevisiae deletion strains, locus YML124C, strain tub3, hits give low values 0.996 | S. cerevisiae deletion strains, locus YMR078C, strain ctf18, hits give low values 1.01 | S. cerevisiae deletion strains, locus YMR223W, strain ubp8, hits give low values 0.983 | S. cerevisiae deletion strains, locus YMR263W, strain SAP30, hits give low values 0.998 | S. cerevisiae deletion strains, locus YMR307W, strain GAS1, hits give low values 0.98 | S. cerevisiae deletion strains, locus YNL067W, strain RPL9B, hits give low values 0.996 | S. cerevisiae deletion strains, locus YNL128W, strain TEP1, hits give low values 1.02 | S. cerevisiae deletion strains, locus YNL233W, strain BNI4, hits give low values 1.02 | S. cerevisiae deletion strains, locus YNL250W, strain rad50, hits give low values 1 | S. cerevisiae deletion strains, locus YNL271C, strain bni1, hits give low values 1 | S. cerevisiae deletion strains, locus YNL298W, strain CLA4, hits give low values 0.987 | S. cerevisiae deletion strains, locus YNL307C, strain MCK1, hits give low values 0.994 | S. cerevisiae deletion strains, locus YNR052C, strain pop2, hits give low values 0.979 | S. cerevisiae deletion strains, locus YOL012C, strain htz1 1.33 | S. cerevisiae deletion strains, locus YOL147C, strain pex11, hits give low values 0.992 | S. cerevisiae deletion strains, locus YOR061W, strain CKA2, hits give low values 1.01 | S. cerevisiae deletion strains, locus YOR069W, strain VPS5, hits give low values 0.999 | S. cerevisiae deletion strains, locus YOR136W, strain idh2, hits give low values 1.01 | S. cerevisiae deletion strains, locus YOR144C, strain elg1, hits give low values 0.99 | S. cerevisiae deletion strains, locus YOR184W, strain ser1, hits give low values 1.01 | S. cerevisiae deletion strains, locus YOR316C, strain cot1, hits give low values 0.992 | S. cerevisiae deletion strains, locus YPL241C, strain CIN2, hits give low values 1.01 | S. cerevisiae deletion strains, locus YPR119W, strain clb2, hits give low values 0.998 | S. cerevisiae deletion strains, locus YPR141C, strain kar3, hits give low values 1 | S. cerevisiae deletion strains, locus YPR163C, strain tif3, hits give low values 1 | S. cerevisiae deletion strains, locus YPR167C, strain met16, hits give low values 1 | S. cerevisiae deletion strains, strain wtn01, hits give low values 0.992 | S. cerevisiae strains, strain wild type, hits give low values 1.01
